Test systems include HCT-15 colon; HT29 colon; SNB-75 CNS; SNB-19 CNS; U251 CNS; PC-3 prostate; SK-MEL-5 melanoma; UACC-62 melanoma; LOX IMVI melanoma; SK-MEL-28 melanoma; SK-MEL-2 melanoma; EKVX NSCLC; SN12C renal; UO-31 renal; TK-10 renal; ACHN renal; A498 renal; CCRF-CEM leukemia; MOLT-4 leukemia; CAKI-1 renal.
Common to all, as to assay: NCI-60 one-dose screen, 48 h (100 = growth as untreated, 0 = no growth, -100 = all killed)
What all share (details): 10 µM unless noted

About 83,000 compounds went through this panel and 20% of them were active in at least one assay; those are over-represented in the sample as a whole.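 48-hour exposure, single concentration, 96-well plates; percent growth endpoint where 0 means no net growth. Active: below 10.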 A number with no mark means an inactive call. Active and inactive are the calls of the source.

Take `O=C(Nc1ccccc1)c1cc(-n2cnc([N+](=O)[O-])c2)cc(-n2cnc([N+](=O)[O-])c2)n1`: the growth in the assay on HCT-15 colon was 114%; with HT29 colon, 107%; in the assay on SNB-75 CNS it was 98.9%; in the assay on SNB-19 CNS, 106%; in the assay with U251 CNS it was 101%; with PC-3 prostate, 88.8%. Also, the growth in the assay with SK-MEL-5 melanoma was 95.6%; in the assay with UACC-62 melanoma, 103%; in the assay with LOX IMVI melanoma, 94.2%; in the assay on SK-MEL-28 melanoma, 122%; with SK-MEL-2 melanoma it was 103%; in the assay with EKVX NSCLC, 107%. The growth in the assay on SN12C renal was 103%; in the assay with UO-31 renal, 92.3%; with TK-10 renal, 112%; with ACHN renal it was 100%; with A498 renal, 114%; in the assay with CCRF-CEM leukemia, 89.3%. Besides, in the assay with MOLT-4 leukemia, the growth is 94.2%.
`Clc1ccc2nc(CI)c(CI)nc2c1`: the growth in the assay with HCT-15 colon is 27.1%; in the assay with HT29 colon it was 100%; with SNB-75 CNS, 96.6%; in the assay with SNB-19 CNS, 97.1%; with U251 CNS it was 71.7%; with PC-3 prostate it was 84.8%. The growth with SK-MEL-5 melanoma is 75%; in the assay with UACC-62 melanoma, 81.9%; in the assay on LOX IMVI melanoma it was 14.9%; in the assay with SK-MEL-28 melanoma it was 113%; with SK-MEL-2 melanoma it was 82.5%; in the assay with EKVX NSCLC, 90.1%. The growth with SN12C renal is 59.4%; in the assay on UO-31 renal, -31.8% (active); in the assay with TK-10 renal it was 88.3%; in the assay on ACHN renal it was 87.7%; with A498 renal, 118%; in the assay on CCRF-CEM leukemia, 4.15% (active). The growth in the assay with MOLT-4 leukemia was -27.4% (active).
In the case of `NC(=NCCCCCCN=C(N)/N=C(\N)Nc1ccc(Cl)cc1)/N=C(\N)Nc1ccc(Cl)cc1`, the growth is 17.2% in the assay with HCT-15 colon; 7.91% (active) in the assay with HT29 colon; -7.16% (active) with SNB-75 CNS; 13.7% in the assay with SNB-19 CNS; -5.76% (active) in the assay on U251 CNS; 20.7% in the assay with PC-3 prostate. The growth is -95.7% (active) with SK-MEL-5 melanoma; 8.7% (active) with UACC-62 melanoma; 23.4% in the assay on LOX IMVI melanoma; 32.8% in the assay on SK-MEL-28 melanoma; -31.8% (active) in the assay on SK-MEL-2 melanoma; 23.9% in the assay with EKVX NSCLC. Also, the growth is 5.89% (active) with SN12C renal; 46.6% in the assay with UO-31 renal; 20.5% with ACHN renal; 10.3% with CAKI-1 renal; 11.1% in the assay with A498 renal; 12.5% in the assay with CCRF-CEM leukemia. For the same compound, the growth with MOLT-4 leukemia was 21.2%.
As to `O=C1CSC(c2ccccc2O)N1c1nnc(Cn2ccnc2)o1` (stereo unspecified), the growth was 28.8% with HCT-15 colon; 86.2% with HT29 colon; 74.9% in the assay on SNB-75 CNS; 86.3% in the assay with SNB-19 CNS; 66.6% in the assay on U251 CNS; 64.6% in the assay with PC-3 prostate. The growth in the assay on SK-MEL-5 melanoma is 55.1%; in the assay with UACC-62 melanoma, 77.4%; with LOX IMVI melanoma, 56%; with SK-MEL-28 melanoma it was 74.8%; in the assay on SK-MEL-2 melanoma, 90.3%; with EKVX NSCLC, 81.5%. Besides, the growth in the assay on SN12C renal was 66.1%; in the assay on UO-31 renal, 32.9%; with ACHN renal it was 53.6%; in the assay on CAKI-1 renal, -37.5% (active); with A498 renal, 99.5%; with CCRF-CEM leukemia, 34%. Also, in the assay on MOLT-4 leukemia, the growth is 48.6%.
For `N#Cc1c(-c2ccc(F)cc2)n2c(nc1=O)SC(=O)C2=O`, the growth with HCT-15 colon is 106%; in the assay on HT29 colon it was 105%; with SNB-75 CNS, 83.8%; in the assay on SNB-19 CNS, 103%; in the assay on U251 CNS, 92.2%; in the assay with PC-3 prostate, 92.1%. For the same compound, the growth in the assay on SK-MEL-5 melanoma was 96.5%; in the assay with UACC-62 melanoma, 80.2%; with LOX IMVI melanoma, 87.3%; in the assay on SK-MEL-28 melanoma, 102%; in the assay on SK-MEL-2 melanoma, 92%; in the assay on EKVX NSCLC, 91.3%. Also, the growth is 91.1% with SN12C renal; 110% with UO-31 renal; 90.3% in the assay with ACHN renal; 86.4% in the assay with CAKI-1 renal; 70% in the assay with A498 renal; 85.4% with CCRF-CEM leukemia. In addition, the growth in the assay with MOLT-4 leukemia is 90.5%.
Consider `C#C[C@]1(O)CCC2C3CCc4cc(O)ccc4C3CC[C@@]21C` (stereo partly specified), for which the growth was 31.9% in the assay on HCT-15 colon; 11.7% with HT29 colon; 38.8% with SNB-75 CNS; 53.1% in the assay with SNB-19 CNS; 32.2% with U251 CNS; 64.9% with PC-3 prostate. Moreover, the growth in the assay with SK-MEL-5 melanoma was 8.95% (active); in the assay on UACC-62 melanoma it was 30.5%; in the assay with LOX IMVI melanoma, 41.8%; with SK-MEL-28 melanoma, 59.2%; in the assay with SK-MEL-2 melanoma, 18.5%; with EKVX NSCLC, 31.6%. Besides, the growth with SN12C renal was 52.3%; in the assay with UO-31 renal it was 55.7%; in the assay with ACHN renal, 60.4%; in the assay on CAKI-1 renal it was 45.3%; in the assay on A498 renal, 49.2%; with CCRF-CEM leukemia it was 39%. In addition, the growth with MOLT-4 leukemia is 23.4%.
With `O=C1Nc2ccc(C(=O)O)c(O)c2C1=O`, the growth in the assay with HCT-15 colon was 110%; with HT29 colon it was 117%; in the assay with SNB-75 CNS, 103%; in the assay with SNB-19 CNS, 107%; in the assay on U251 CNS, 106%; in the assay on PC-3 prostate it was 95.7%. Also, the growth is 104% in the assay with SK-MEL-5 melanoma; 101% in the assay with UACC-62 melanoma; 54.5% in the assay with LOX IMVI melanoma; 111% in the assay on SK-MEL-28 melanoma; 103% with SK-MEL-2 melanoma; 97.8% in the assay on EKVX NSCLC. The growth with SN12C renal was 107%; in the assay on UO-31 renal, 91.7%; in the assay on TK-10 renal, 107%; with ACHN renal it was 104%; in the assay on CAKI-1 renal, 92.2%; in the assay on CCRF-CEM leukemia, 94.9%. Also, in the assay on MOLT-4 leukemia, the growth is 110%.
With `O=c1oc2c(cc1-c1ccc([N+](=O)[O-])cc1)C(O)Oc1ccccc1-2` (stereo unspecified), the growth in the assay on HCT-15 colon is 92.2%; with HT29 colon, 99.9%; with SNB-75 CNS, 111%; in the assay with SNB-19 CNS it was 83.4%; in the assay on U251 CNS, 97.6%; in the assay with PC-3 prostate it was 57.5%. Also, the growth was 80.4% in the assay on SK-MEL-5 melanoma; 78.7% in the assay on UACC-62 melanoma; 98.9% with LOX IMVI melanoma; 99.4% in the assay on SK-MEL-28 melanoma; 71.6% in the assay with SK-MEL-2 melanoma; 80.7% with EKVX NSCLC. The growth in the assay on SN12C renal was 98.4%; in the assay with UO-31 renal, 74.5%; with TK-10 renal, 95.8%; in the assay with ACHN renal it was 103%; in the assay on CAKI-1 renal it was 78.2%; in the assay on CCRF-CEM leukemia it was 62.5%. In addition, the growth in the assay on MOLT-4 leukemia is 63.6%.
With `CCSc1nc(-c2cccs2)n2nc(-c3ccco3)cc2n1`, the growth in the assay on HCT-15 colon is 78%; with HT29 colon it was 88.8%; with SNB-75 CNS it was 84.2%; in the assay on SNB-19 CNS, 109%; in the assay with U251 CNS it was 91.4%; in the assay with PC-3 prostate, 99%. Also, the growth in the assay with SK-MEL-5 melanoma is 86.5%; in the assay with UACC-62 melanoma it was 85.2%; in the assay with LOX IMVI melanoma it was 92%; in the assay on SK-MEL-28 melanoma it was 113%; with SK-MEL-2 melanoma, 105%; in the assay with EKVX NSCLC it was 81.3%. In addition, the growth is 89.7% in the assay on SN12C renal; 79.7% in the assay with UO-31 renal; 94.1% in the assay on ACHN renal; 86.3% in the assay on CAKI-1 renal; 94.4% in the assay with A498 renal; 88.7% in the assay on CCRF-CEM leukemia. For the same compound, in the assay on MOLT-4 leukemia, the growth is 115%.
